Several values for one entry are separate records, joined by “and”; a condition that tells them apart may be missing. Equal values may be shown once. Activity calls are given as the source filed them. Unless noted, no rule for the calls is given here.
How the values were obtained:
[1] = compound effects on lung adenocarcinoma cell viability – A549, calcein-AM fluorescence, 48 h, basal, profiling panel (AID 1162); settings: higher = more signal; also: test concentration not given here
[2] = compound effects on differentiated 3T3-L1 adipocyte viability – cell-based, 3T3-L1 adipocytes, calcein-AM fluorescence, 48 h, basal, profiling panel (AID 1163); settings: 3T3-L1 adipocytes viability, higher = more signal; also: test concentration not given here
[3] = compound effects on hepatocellular carcinoma cell viability – HepG2, calcein-AM fluorescence, 48 h, basal, profiling panel (AID 1164); settings: higher = more signal; also: test concentration not given here
[4] = compound effects on multiple myeloma cell viability – MM1S, calcein-AM fluorescence, 48 h, basal, profiling panel (AID 1165); settings: higher = more signal;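 also: viability of MM1S multiple myeloma cells under basal unstimulated conditions; test concentration not given here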
[5] = calcein-AM signal in unstimulated myeloma cells – cell-based, calcein-AM fluorescence, 48 h, PK04 Diversity Set, profiling panel (AID 1166); settings: RPMI8226 myeloma viability, higher = more signal;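 also: cells grown under basal conditions without added stimulus; test concentration not given here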
[6] = JC-1 mitochondrial signal, unstimulated HepG2 cells – cell-based, JC-1 fluorescence, 24 h, 100 nL compound, profiling panel (AID 1167); settings: HepG2 mitochondrial potential, higher = more signal; also: test concentration not given here
[7] = JC-1 mitochondrial signal, unstimulated adipocytes – cell-based, JC-1 fluorescence, 3T3-L1 adipocytes, 24 h, 100 nL compound, profiling panel (AID 1168); settings: JC-1 mitochondrial fluorescence, higher = more signal, called active from +8 up or from −8 down; also: test concentration not given here
[8] = JC-1 mitochondrial signal, unstimulated myeloma cells – cell-based, JC-1 fluorescence, RPMI8226, 24 h, 100 nL compound, profiling panel (AID 1169); settings: JC-1 mitochondrial potential fluorescence, higher = more signal; also: test concentration not given here
[9] = JC-1 mitochondrial signal, unstimulated MM1S myeloma – cell-based, JC-1 fluorescence, 24 h, 100 nL compound, profiling panel (AID 1170); settings: MM1S mitochondrial potential, higher = more signal; also: test concentration not given here
[10] = resazurin metabolic signal in A549 cells – cell-based, resazurin fluorescence, 24 h, PK04 Diversity Set, profiling panel (AID 1171); settings: A549 viability, higher = more signal, called active from +8 up or from −8 down; also: test concentration not given here
[11] = resazurin metabolic signal in HepG2 cells – cell-based, resazurin fluorescence, 24 h, PK04 Diversity Set, profiling panel (AID 1172); settings: HepG2 viability, higher = more signal; also: test concentration not given here
[12] = budding yeast growth changes without added modifier – OD600, strain BY4716, 24 h, basal condition, primary screen (AID 1173); settings: S. cerevisiae BY4716 growth, OD600, 24 h; higher = more signal, called active from +8 up or from −8 down
[13] = viability profiling in MM1S myeloma cells – cell-based, resazurin fluorescence, basal, 24 h, PK04 Diversity Set, profiling panel (AID 1174); settings: higher = more signal, called active from +8 up or from −8 down; also: test concentration not given here
[14] = molecular target: Dihydroorotate dehydrogenase (quinone), mitochondrial (Plasmodium falciparum (isolate 3D7)) (UniProt Q08210); test: inhibition of P. falciparum DHODH – biochemical, C-terminal His tag, absorbance 600 nm, primary screen (AID 1175); settings: PfDHODH enzyme, DCIP absorbance 600 nm; higher = more signal, called active from +8 up or from −8 down;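 also: recombinant parasite enzyme with a five histidine tag at its C terminus; test concentration not given here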
[15] = inhibition of PAO1 biofilm formation – strain PAO1, LB-PBS medium, absorbance 600 nm, primary screen (AID 1176); also: test concentration not given here; settings: P. aeruginosa PAO1 growth/biofilm, A600, 12 h; higher = more signal
[16] = growth modulation of vineyard yeast isolate – strain RM11-1a, OD600, basal, 24 h, primary screen (AID 1177);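 also: cultures grown under basal conditions with no added stressor; test concentration not given here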; settings: S. cerevisiae RM11-1a growth, OD600, 24 h; higher = more signal, called active from +8 up or from −8 down
[17] = growth of efflux-deficient E. coli DRC39 – strain DRC39, OD650, 24 h, E. coli filamentation inducers, primary screen (AID 1178);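 also: growth measured as culture turbidity by optical density at 650 nm; test concentration not given here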; settings: E. coli DRC39 acrAB, higher = more signal, called active from +8 up or from −8 down
[18] = growth of efflux-deficient E. coli DRC39 – strain DRC39, OD650, 48 h, E. coli filamentation inducers, primary screen (AID 1179);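 also: screen aims at cell division blockers that make cells filament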; settings: E. coli DRC39 delta-acrAB growth, higher = more signal, called active from +8 up or from −8 down
[19] = viability profiling in RPMI8226 myeloma cells – cell-based, resazurin fluorescence, basal, 24 h, PK04 Diversity Set, profiling panel (AID 1180); settings: higher = more signal;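 also: RPMI8826 multiple myeloma cell line at 5000 cells per well; test concentration not given here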
[20] = molecular target: E3 ubiquitin-protein ligase XIAP (Homo sapiens) (UniProt P98170); test: small molecules binding XIAP protein – biophysical, small-molecule microarray, fluorescence 635 nm, primary screen (AID 1181); settings: higher = more signal;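 also: score merges 667 nm emission and signal to noise over triplicate slides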
Sequence of E3 ubiquitin-protein ligase XIAP (Homo sapiens) (P98170 whole entry, looked up): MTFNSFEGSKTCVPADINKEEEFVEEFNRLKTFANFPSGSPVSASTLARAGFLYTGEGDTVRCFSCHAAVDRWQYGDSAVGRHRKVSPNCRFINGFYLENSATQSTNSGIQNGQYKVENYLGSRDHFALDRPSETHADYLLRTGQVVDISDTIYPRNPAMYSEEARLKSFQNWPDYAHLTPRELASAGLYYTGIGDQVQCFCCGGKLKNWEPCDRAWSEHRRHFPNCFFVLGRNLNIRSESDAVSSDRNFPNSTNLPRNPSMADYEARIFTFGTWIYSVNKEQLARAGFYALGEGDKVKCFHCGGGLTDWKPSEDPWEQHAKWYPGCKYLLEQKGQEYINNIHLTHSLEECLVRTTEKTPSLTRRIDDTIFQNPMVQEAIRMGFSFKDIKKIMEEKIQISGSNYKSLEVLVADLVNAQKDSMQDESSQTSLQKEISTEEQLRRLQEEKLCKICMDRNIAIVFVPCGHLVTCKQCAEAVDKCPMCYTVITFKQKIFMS

Sequence of Dihydroorotate dehydrogenase (quinone), mitochondrial (Plasmodium falciparum (isolate 3D7)) (Q08210 whole entry, looked up): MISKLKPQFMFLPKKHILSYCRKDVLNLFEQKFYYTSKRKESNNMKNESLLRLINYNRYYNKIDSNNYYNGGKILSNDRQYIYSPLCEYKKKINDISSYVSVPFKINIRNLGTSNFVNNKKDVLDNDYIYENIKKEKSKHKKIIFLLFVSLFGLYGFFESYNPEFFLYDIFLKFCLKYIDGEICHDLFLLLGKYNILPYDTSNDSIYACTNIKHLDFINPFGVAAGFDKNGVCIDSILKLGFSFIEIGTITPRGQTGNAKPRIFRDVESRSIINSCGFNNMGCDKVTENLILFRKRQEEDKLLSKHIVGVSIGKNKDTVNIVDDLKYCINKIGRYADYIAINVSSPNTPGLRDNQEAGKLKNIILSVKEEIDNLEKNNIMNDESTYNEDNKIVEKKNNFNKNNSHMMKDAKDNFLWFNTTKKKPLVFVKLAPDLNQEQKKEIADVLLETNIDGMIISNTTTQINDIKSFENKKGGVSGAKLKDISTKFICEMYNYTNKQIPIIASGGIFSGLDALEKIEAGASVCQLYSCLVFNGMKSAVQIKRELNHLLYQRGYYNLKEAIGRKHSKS

| Structure (SMILES) | z-score [1] | z-score [2] | z-score [3] | z-score [4] | z-score [5] | z-score [6] | z-score [7] | z-score [8] | z-score [9] | z-score [10] | z-score [11] | z-score [12] | z-score [13] | composite z-score [14] | z-score [15] | z-score [16] | z-score [17] | z-score [18] | z-score [19] | composite z-score [20] |
| --- | --- | --- | --- | --- | --- | --- | --- | --- | --- | --- | --- | --- | --- | --- | --- | --- | --- | --- | --- | --- |
| Cc1ccc(S(=O)(=O)N[C@H]2COC(=O)[C@@H](C)COC(=O)[C@H](C)NC(=O)CC=C[C@H]2C)cc1 | 0.437 | 0.0608 | -0.107 | 0.143 | 0.0608 | 0.125 | 0.198 (inactive) | -0.137 | 0.894 | 1.57 (inactive) | 0.949 | -0.878 (inactive) | 0.799 (inactive) | -0.0791 (inactive) | -0.814 (inactive) | -0.233 (inactive) | 0.45 (inactive) | -0.166 (inactive) | 1.23 | -0.43 |
| O=C1[C@H]2[C@H]3[C@H](O)[C@H](O)CC(=NOCc4ccccc4)[C@H]3CC[C@H]2C(=O)N1Cc1ccccc1 | -0.85 | 1.18 | -0.977 | -0.695 | -1.69 | 1.09 | -0.0708 (inactive) | 0.00736 | -1.48 | 0.51 (inactive) | 0.447 | -2.68 (inactive) | 1.58 (inactive) | -2.59 (inactive) | 0.106 (inactive) | -2.13 (inactive) | 0.323 (inactive) | -0.777 (inactive) | 0.719 | -0.13 |
| CC(C)[Si]1(C(C)C)OCc2cc(C3CC3)nc(CCc3ccccc3)c21 | -0.351 and -0.69 | 0.193 and -0.871 | 0.498 and 0.203 | -2.57 and -2.81 | -0.48 and -3.77 | -1.5 and -2.69 | -0.186 (inactive) and -0.575 (inactive) | -0.14 and -0.902 | 0.245 and -0.582 | 1.12 (inactive) and 1.39 (inactive) | 0.983 and 1.3 | 1.04 (inactive) and 0.427 (inactive) | 0.905 (inactive) and 0.656 (inactive) | -0.092 (inactive) and -0.377 (inactive) | 0.338 (inactive) and 0.35 (inactive) | 0.534 (inactive) and 0.156 (inactive) | 0.428 (inactive) and -0.615 (inactive) | 0.26 (inactive) and -0.173 (inactive) | 0.635 and 0.355 | 0.321 and -0.305 |

Reference: PubChem BioAssay
